Data on 5 molecules can be found in PubChem BioAssay (NCATS).

Test [1] deals with Lysosomal acid glucosylceramidase (Homo sapiens) (UniProt P04062). The experiment in a line: Glucocerebrosidase-p2 (AID 348; in the data active = potency below about 10 µM; also: potency is read from the fitted curve at half-maximal effect). Particulars: purified GBA, blue fluorogenic substrate, 40 min. In outline: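 Compounds titrated from 0.6 nM upwards against 0.2 nM enzyme in pH 5.9 citric acid/KH2PO4, taurocholate, tween-20; blue fluorogenic substrate 80 uM, 40 min room temperature, stopped and read Ex 365/Em 440 for AC50.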

A short description of test [2]: AP1 Signaling Pathway (AID 357).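 Also: ME-180 reporter cells stimulated with EGF at its EC50 level; % is scaled to controls: 0 for no effect and ±100 for the full control effect.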 Particulars: ME-180 AP-1-bla reporter, EGF-induced, beta-lactamase ratio, 5 h; at 7.69 µM (top of the series) unless noted. In outline: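 Beta-lactamase reporter under AP-1 response element, ME-180 background. Stimulus: EC50 EGF. Compound exposure 5 h, 37 °C. Detection: CCF4, 2.5 h RT, 460/530 nm. Values: AC50 from titration.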
Test [3] has as its target Cytochrome P450 1A2 (Homo sapiens) (UniProt P05177). The experiment in a line: p450-cyp1a2 (AID 410; calls by dose curve; also: potency is read from the fitted curve at half-maximal effect). Particulars: recombinant CYP1A2, luciferin-ME demethylation, luminescence; series mostly up to 57 µM. The method, boiled down: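 Human CYP1A2 (20nM) demethylated Luciferin-ME at its Km (100uM) in 100mM KPO4. After 10 min compound preincubation, NADPH regeneration ran the reaction 60 min at room temperature. Luciferin was read by luminescence, normalized to 57 uM furafylline.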

Test [4] can be described thus: NFAT Signaling Pathway (AID 444).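 Also: carbachol stimulus at about its EC50 of 1 µM final; % is scaled to controls: 0 for no effect and ±100 for the full control effect.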 Particulars: Jurkat NFAT-bla M1, carbachol, beta-lactamase ratio, 5 h; at 7.69 µM (top of the series) unless noted. The method, boiled down: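 Jurkat cells carrying an NFAT-driven β-lactamase reporter and co-transfected muscarinic M1 receptor were treated with compound plus carbachol (1 uM final, an EC50 level) for 5 h at 37 °C. CCF4 loading followed for 1 h at RT; 460/530 nm ratio gave %activity.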

Test [5] in a line: Stat Signaling Pathway (AID 446).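 Also: ME-180 cervical cancer cells given 40 pM IL-6 alongside compound; SIE-controlled beta-lactamase reporter measured as 460/530 nm FRET emission ratio; % is scaled to controls: 0 for no effect and ±100 for the full control effect.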 Particulars: ME-180 (cervical carcinoma) SIE beta-lactamase reporter, IL-6 stimulated, 5 h; at 7.69 µM (top of the series) unless noted. The method, boiled down: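 IL-6/STAT signaling read in ME-180 cells via an SIE beta-lactamase reporter. Stimulus was 40 pM IL-6 (its AC50) for 5 hrs, so both activation and inhibition register.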
The target in test [6] is Glucocorticoid receptor (Homo sapiens) (UniProt P04150). The experiment in a line: GR-GFP Redistribution (AID 450;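 active = compounds whose dose series gives a full or clear partial fitted curve of increased nuclear translocation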; also: potency is read from the fitted curve at half-maximal effect). Particulars: U2OS GR-GFP nuclear translocation, laser cytometry, 2 h.
Test [7] has the same target. As to the kind of experiment: GR-EFC Redistribution (AID 451; calls by dose curve; also: potency is read from the fitted curve at half-maximal effect). Particulars: CHO-K1 GR-EFC translocation, beta-gal luminescence, 2 h. The method, boiled down:
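CHO-K1 cells stably expressing nuclear-localized β-gal enzyme acceptor and GR fused C-terminally to the enzyme donor fragment; ligand-driven nuclear translocation restores β-gal by complementation. Compounds titrated up to 46 uM final, 2 h at 37 °C; luminescence read.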

Test [8] addresses Mitogen-activated protein kinase 10 (Mus musculus) (UniProt Q61831). The experiment in a line: JNK3 AlphaScreen Assay (AID 530).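 Also: kinase came from lysate of stimulated human HepG2 cells; signal reports phosphorylation of biotinylated GST-cJun 1-79 at Ser73 with 10 µM ATP; % is scaled to controls: 0 for no effect and ±100 for the full control effect.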 Particulars: JNK3 lysate, c-Jun phosphorylation; series mostly up to 57.1 µM. The method, boiled down:
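JNK3 came from HepG2 lysates pre-activated with IL-1beta and TNF-alpha and phosphorylated biotinylated GST-cJun (1-79) at 10 uM ATP, pH 7.6, room temperature. Compounds were titrated. AlphaScreen signal used anti-phospho-cJun (Ser73) antibody.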
In general terms: Alpha assays give light when donor and acceptor beads are brought close together.

For test [9], the target named is 3',5'-cyclic-AMP phosphodiesterase 4B (Homo sapiens) (UniProt Q07343). The experiment in a line: qHTS Assay for Inhibitors of PDE-IV (AID 607; active = well fitted activation curve with a large enough effect in the main read-out, with a control signal flat, not every such curve was filed as active; also: potency is read from the fitted curve at half-maximal effect). Particulars: HEK293 ACTOne CNG channel cells, membrane potential fluorescence; series mostly up to 22.9 µM. The method, boiled down: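 Live HEK293 cells with a modified cyclic nucleotide-gated (CNG) channel report intracellular cAMP via membrane-potential dye fluorescence (ex 535/em 590 nm). Endogenous PDE-IV was targeted. Compounds were tested at up to 22.9 uM final; RO 20-1724 100 uM served as control.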

In test [10] the target is Cytochrome P450 3A4 (Homo sapiens) (UniProt P08684). The experiment in a line: qHTS Assay for Inhibitors and Substrates of Cytochrome P450 3A4 (AID 884; active = well fitted curve in the direction sought with a large enough effect; an effect the other way counts as inactive or inconclusive; also: potency is read from the fitted curve at half-maximal effect; nearly all actives have a fitted effect of over 50% in size). Particulars: recombinant CYP3A4, Luciferin-PPXE luminescence; series mostly up to 57.1 µM. The method, boiled down:
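20 nM human CYP3A4 with 25 uM Luciferin-PPXE (at KM) in 200 mM KPO4, preincubated 10 min with compound; NADPH regeneration started a 60 min RT reaction. Luciferin detected by luminescence, normalized to 57 uM ketoconazole as full inhibition.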
(In general: Quantitative high-throughput screening tests each substance at several concentrations.)

Test [11] shares this target. As to the kind of experiment: qHTS Assay for Activators of Cytochrome P450 3A4 (AID 885; active = well fitted curve in the direction sought with a large enough effect; an effect the other way counts as inactive or inconclusive; also: nearly all actives have a fitted effect of over 65% in size). Particulars: recombinant CYP3A4, Luciferin-PPXE luminescence, 60 min; series mostly up to 57.1 µM. In outline: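 Quantitative HTS format: compounds preincubated with 20nM human CYP3A4 and Luciferin-PPXE substrate at KM, reaction started by NADPH regeneration, stopped after 60 min, luciferase luminescence read 20 min later.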

Test [12] can be described thus: qHTS Assay for Lipid Storage Modulators (AID 1519; calls by dose curve). Particulars: Drosophila S3 cells, BODIPY lipid droplet/cell ratio, laser cytometry, cells loaded with oleic acid; for activity change, negative = inhibition: at 57.5 µM (top of the series). The method, boiled down: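 Cells seeded at 5,000 per well were treated with compounds over a concentration series and loaded with oleic acid (400 uM, as added). Lipid droplet fluorescence (488 nm excitation, 500-530 nm channel) was read by laser-scanning cytometry and normalized to 20 uM Triacsin C.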

The target of test [13] is Dual specificity protein kinase CLK4 (Homo sapiens) (UniProt Q9HAZ1). The experiment in a line: qHTS Assay for Inhibitors of CDC-like Kinase 4 (ADP-Glo Assay) (AID 1771; active = well fitted curve in the direction sought with a large enough effect; an effect the other way counts as inactive or inconclusive; also: % is scaled to controls: 0 for no effect and ±100 for the full control effect; nearly all actives have a fitted effect of over 70% in size). Particulars: recombinant CLK4, ADP-Glo luminescence; series mostly up to 80 µM. The method, boiled down: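 Clk4 (25 nM) was incubated 1 hr at room temperature with 100 uM RS repeat peptide and 1 uM ATP in buffer with 2 mM MgCl2, 0.5 mM EGTA, 2.5 mM DTT. ADP formed was quantified by ADP-Glo luminescence.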

Test [14] addresses Ubiquitin carboxyl-terminal hydrolase 1 (Homo sapiens) (UniProt O94782). As to the kind of experiment: Inhibitors of USP1/UAF1: Pilot qHTS (AID 504865; active = well fitted curve in the direction sought with a large enough effect; an effect the other way counts as inactive or inconclusive;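 also: rhodamine fluorescence freed from ubiquitin-rhodamine substrate followed over time; top concentration of the series differs between compounds; % is scaled to controls: 0 for no effect and ±100 for the full control effect; nearly all actives have a fitted effect of over 35% in size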). Particulars: purified USP1/UAF1, Ub-rhodamine cleavage fluorescence; series mostly up to 54.9 µM. In outline:
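Kinetic fluorescence assay: 1nM USP1/UAF1, 15 min compound preincubation, then 150nM Ub-Rho; 480/540 nm.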

The nature of test [15]: Primary qHTS for small molecule stabilizers of the endoplasmic reticulum resident proteome: Secreted ER Calcium Modulated Protein (SERCaMP) assay (AID 1508630; active = well fitted curve in the direction sought with a large enough effect; an effect the other way counts as inactive or inconclusive; also: % is scaled to controls: 0 for no effect and ±100 for the full control effect). Particulars: SH-SY5Y GLuc-SERCaMP (Gaussia luciferase released on ER calcium loss) secretion, thapsigargin, luminescence; series mostly up to 38.4 µM. In outline: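 GLuc-SERCaMP-expressing SH-SY5Y cells, pretreated 16 h with compound, are challenged with thapsigargin to empty ER calcium stores; after 4 h, coelenterazine is added directly to the medium and luminescence is imaged.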

The target in test [16] is Dual specificity protein kinase CLK4 (Homo sapiens) (UniProt Q9HAZ1). As to the kind of experiment: qHTS Assay for Inhibitors of CDC-like Kinase 4 (ADP-FP Assay) (AID 1795; active = well fitted curve in the direction sought with a large enough effect; an effect the other way counts as inactive or inconclusive; also: % is scaled to controls: 0 for no effect and ±100 for the full control effect; nearly all actives have a fitted effect of over 60% in size). Particulars: Transcreener ADP fluorescence polarization; series mostly up to 50 µM. The method, boiled down:
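Inhibition of ADP formation by 6.25 nM Clk4 is measured using 1 uM ATP and 100 uM RS repeat peptide over one hour. Produced ADP displaces a fluorescent tracer from antibody, lowering polarization.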

Setting [17] is: measured here: cell count channel max response.
[18] abbreviates: measured here: lipid channel max response.

Inconclusive results are not listed. Calls of active or inactive are those of the source. Unless noted, calls follow the shape of the dose curve; as a rule, active = well fitted curve in either direction with a large enough effect (not every such curve was filed as active); inconclusive = small, poorly fitted or top-dose-only effect, or another doubt; inactive = flat fitted curve, though single readings scatter.

Chain of 3',5'-cyclic-AMP phosphodiesterase 4B (Homo sapiens) (Q07343 whole entry, looked up): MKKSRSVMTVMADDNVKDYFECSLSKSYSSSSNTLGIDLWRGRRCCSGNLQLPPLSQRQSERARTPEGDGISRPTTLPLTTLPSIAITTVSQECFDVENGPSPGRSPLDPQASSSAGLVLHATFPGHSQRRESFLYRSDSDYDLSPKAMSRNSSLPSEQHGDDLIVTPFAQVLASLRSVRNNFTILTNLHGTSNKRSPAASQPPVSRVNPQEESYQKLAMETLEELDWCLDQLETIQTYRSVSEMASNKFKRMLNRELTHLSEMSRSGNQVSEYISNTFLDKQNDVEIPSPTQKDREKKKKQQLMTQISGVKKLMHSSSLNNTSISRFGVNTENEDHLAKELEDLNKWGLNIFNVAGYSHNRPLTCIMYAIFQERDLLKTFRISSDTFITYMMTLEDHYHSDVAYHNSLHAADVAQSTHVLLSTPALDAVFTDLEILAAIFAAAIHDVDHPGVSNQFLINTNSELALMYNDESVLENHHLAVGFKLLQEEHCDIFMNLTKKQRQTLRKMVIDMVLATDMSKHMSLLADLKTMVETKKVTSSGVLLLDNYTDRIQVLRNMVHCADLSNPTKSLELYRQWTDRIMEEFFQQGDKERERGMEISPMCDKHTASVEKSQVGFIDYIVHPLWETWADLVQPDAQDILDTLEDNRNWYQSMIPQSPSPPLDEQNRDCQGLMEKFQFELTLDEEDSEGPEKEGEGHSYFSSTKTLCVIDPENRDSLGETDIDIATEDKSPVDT
Chain of Cytochrome P450 3A4 (Homo sapiens) (P08684 whole entry, looked up): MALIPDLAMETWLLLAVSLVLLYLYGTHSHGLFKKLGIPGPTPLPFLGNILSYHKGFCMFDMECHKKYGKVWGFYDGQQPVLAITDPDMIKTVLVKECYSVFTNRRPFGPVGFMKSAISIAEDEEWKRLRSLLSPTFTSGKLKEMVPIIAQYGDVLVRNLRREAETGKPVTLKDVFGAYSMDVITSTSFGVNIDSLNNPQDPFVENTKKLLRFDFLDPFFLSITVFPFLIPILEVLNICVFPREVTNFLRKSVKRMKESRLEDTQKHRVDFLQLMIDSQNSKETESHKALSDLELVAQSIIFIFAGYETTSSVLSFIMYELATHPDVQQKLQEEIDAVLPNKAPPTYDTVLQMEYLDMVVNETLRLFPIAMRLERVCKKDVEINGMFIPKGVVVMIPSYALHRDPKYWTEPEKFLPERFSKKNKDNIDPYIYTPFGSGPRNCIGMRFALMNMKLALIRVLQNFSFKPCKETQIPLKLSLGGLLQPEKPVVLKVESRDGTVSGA
Chain of Lysosomal acid glucosylceramidase (Homo sapiens) (P04062 whole entry, looked up): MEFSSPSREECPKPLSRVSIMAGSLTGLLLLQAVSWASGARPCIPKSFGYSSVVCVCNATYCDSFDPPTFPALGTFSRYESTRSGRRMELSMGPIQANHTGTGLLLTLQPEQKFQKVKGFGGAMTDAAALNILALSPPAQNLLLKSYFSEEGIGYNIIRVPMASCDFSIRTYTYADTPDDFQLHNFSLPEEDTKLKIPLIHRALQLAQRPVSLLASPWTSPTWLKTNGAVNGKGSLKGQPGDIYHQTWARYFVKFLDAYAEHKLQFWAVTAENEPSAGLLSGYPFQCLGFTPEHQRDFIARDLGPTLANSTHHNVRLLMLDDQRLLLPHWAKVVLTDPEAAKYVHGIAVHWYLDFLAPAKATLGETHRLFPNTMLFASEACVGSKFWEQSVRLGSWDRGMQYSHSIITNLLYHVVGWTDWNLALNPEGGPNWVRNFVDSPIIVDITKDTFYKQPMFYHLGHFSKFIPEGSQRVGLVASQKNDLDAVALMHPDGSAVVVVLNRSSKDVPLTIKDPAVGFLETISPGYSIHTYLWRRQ
Chain of Glucocorticoid receptor (Homo sapiens) (P04150 whole entry, looked up): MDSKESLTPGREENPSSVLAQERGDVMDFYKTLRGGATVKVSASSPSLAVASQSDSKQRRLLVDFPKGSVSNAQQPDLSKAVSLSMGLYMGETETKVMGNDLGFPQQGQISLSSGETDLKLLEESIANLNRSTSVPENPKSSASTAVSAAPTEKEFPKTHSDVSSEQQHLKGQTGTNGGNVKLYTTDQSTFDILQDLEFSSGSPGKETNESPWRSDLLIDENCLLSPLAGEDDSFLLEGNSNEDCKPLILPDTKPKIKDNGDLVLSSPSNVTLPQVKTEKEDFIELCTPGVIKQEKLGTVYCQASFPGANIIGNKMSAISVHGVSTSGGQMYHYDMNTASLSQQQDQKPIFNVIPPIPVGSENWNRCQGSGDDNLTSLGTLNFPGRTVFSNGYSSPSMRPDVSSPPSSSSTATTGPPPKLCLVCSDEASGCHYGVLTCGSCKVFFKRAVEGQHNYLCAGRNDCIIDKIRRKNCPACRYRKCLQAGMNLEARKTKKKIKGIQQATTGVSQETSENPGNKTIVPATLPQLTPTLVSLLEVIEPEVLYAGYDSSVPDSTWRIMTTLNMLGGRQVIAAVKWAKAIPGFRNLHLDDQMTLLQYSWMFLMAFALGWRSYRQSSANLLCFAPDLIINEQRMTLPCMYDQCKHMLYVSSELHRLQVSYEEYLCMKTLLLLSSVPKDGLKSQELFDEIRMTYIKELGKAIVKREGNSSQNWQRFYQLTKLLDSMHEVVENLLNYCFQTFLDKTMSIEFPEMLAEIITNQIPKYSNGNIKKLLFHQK
Chain of Dual specificity protein kinase CLK4 (Homo sapiens) (Q9HAZ1 whole entry, looked up): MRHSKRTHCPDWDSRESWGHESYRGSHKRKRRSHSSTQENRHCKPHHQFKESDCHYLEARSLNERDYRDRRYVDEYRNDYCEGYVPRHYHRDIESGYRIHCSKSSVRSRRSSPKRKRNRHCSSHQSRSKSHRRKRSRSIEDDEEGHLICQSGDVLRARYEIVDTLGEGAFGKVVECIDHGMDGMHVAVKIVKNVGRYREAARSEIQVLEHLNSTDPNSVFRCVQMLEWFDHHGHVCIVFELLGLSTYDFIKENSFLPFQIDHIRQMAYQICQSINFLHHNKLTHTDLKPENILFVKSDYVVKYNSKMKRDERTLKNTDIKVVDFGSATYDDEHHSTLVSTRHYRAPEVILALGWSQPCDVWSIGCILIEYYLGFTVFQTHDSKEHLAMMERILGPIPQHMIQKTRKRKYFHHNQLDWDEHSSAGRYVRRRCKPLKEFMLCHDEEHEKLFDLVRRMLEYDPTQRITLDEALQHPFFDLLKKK
Chain of Cytochrome P450 1A2 (Homo sapiens) (P05177 whole entry, looked up): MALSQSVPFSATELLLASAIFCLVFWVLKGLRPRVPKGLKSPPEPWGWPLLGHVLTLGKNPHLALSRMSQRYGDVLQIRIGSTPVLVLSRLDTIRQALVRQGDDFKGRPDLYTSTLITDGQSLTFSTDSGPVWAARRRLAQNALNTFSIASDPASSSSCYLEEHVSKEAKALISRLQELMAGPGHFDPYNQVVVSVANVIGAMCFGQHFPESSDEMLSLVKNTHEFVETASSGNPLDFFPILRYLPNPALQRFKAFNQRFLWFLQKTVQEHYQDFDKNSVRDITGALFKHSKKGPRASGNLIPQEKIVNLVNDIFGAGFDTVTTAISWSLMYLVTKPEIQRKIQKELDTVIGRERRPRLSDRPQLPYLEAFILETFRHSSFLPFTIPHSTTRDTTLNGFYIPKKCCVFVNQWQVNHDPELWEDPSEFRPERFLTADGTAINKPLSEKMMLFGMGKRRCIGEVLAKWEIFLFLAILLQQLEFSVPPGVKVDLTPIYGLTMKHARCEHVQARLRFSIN
Chain of Ubiquitin carboxyl-terminal hydrolase 1 (Homo sapiens) (O94782 whole entry, looked up): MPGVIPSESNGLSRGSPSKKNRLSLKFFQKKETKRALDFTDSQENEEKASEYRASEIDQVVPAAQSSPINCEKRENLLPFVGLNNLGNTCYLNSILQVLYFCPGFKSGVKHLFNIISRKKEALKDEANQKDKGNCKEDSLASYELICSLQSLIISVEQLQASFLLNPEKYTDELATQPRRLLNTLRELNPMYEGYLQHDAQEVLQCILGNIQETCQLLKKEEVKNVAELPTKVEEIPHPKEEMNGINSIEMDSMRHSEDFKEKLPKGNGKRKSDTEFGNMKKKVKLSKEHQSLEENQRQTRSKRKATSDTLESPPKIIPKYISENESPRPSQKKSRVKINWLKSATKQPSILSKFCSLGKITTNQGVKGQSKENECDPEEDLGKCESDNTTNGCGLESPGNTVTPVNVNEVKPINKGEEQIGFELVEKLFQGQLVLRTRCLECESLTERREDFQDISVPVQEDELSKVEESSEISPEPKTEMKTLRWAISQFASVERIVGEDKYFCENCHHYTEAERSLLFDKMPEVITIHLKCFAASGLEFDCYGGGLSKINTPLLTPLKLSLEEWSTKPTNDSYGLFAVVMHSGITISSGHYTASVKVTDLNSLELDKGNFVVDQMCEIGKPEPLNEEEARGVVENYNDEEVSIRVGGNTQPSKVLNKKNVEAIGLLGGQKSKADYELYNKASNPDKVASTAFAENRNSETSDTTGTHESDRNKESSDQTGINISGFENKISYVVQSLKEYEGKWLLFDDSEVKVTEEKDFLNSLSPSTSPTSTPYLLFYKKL

Regarding `Fc1ccc(Nc2ccnc(-c3ccoc3)n2)cc1`, the Potency in test [1] is > 11.4 µM (inactive); in [3], 1 µM (active); in [6], > 46 µM (inactive); in test [7] it was > 46 µM (inactive); in test [10] it was 7.94 µM (active). The activity change, negative = inhibition in test [2] was -6.54% (inactive); in test [4], 6.01% (inactive); in [12], 8.99% (inactive). The activity, negative = inhibition in test [5] was 8.8% (inactive). In test [8], the molecule was classed as inactive. Also, the Potency result in test [9], in test [11], in [13], in test [14] and in [15] was “inactive” throughout. In addition, the max response in test [12] (setting [17]) is 9.29%; in [12] (setting [18]), 17.6%.

In the case of `COCCNc1cc(-c2c(C)noc2C)ncn1`, the Potency in test [1] is > 11.4 µM (inactive); in [3], 10 µM (active); in test [6] it was > 46 µM (inactive); in [7], > 46 µM (inactive). For the same molecule, the activity change, negative = inhibition in [2] is -3.45% (inactive); in test [4], 3.73% (inactive); in test [12], 8.14% (inactive). Further, in [5], the activity, negative = inhibition was 0.472% (inactive). The outcome in test [8] was inactive. The Potency result in [9], in test [16], in test [14] and in test [15] was “inactive” each time. Besides, the max response in [12] (setting [17]) stood at 13%; in [12] (setting [18]) it was 22.2%.

For `c1ccc2c(NC3CCNCC3)nc(-c3ccoc3)nc2c1`, the Potency was > 11.4 µM (inactive) in [1], 15.8 µM (active) in [3], > 46 µM (inactive) in test [6] and > 46 µM (inactive) in test [7]. Further, the figures for the activity change, negative = inhibition in test [2], in test [4] and in test [12] were 8.91% (inactive), 5.13% (inactive) and 0.038% (inactive), respectively. Besides, the activity, negative = inhibition in test [5] is 7% (inactive). Moreover, the molecule was classed as inactive in test [8]. Moreover, the max response in [12] (setting [17]) is 5.08%; in [12] (setting [18]), 2.41%. Also, the Potency result in test [13], in test [14] and in [15] was “inactive” in each case.

Regarding `CCNc1ncc2nc(C)c(=O)n(C3CC3)c2n1`, the Potency is > 11.4 µM (inactive) in test [1]; 5.01 µM (active) in [3]; > 9.22 µM (inactive) in test [6]; > 46 µM (inactive) in test [7]; 2.51 µM (active) in [9]. Also, the activity change, negative = inhibition in test [2] is -8.59% (inactive); in test [4], -13.9% (inactive); in [12] it was -1.33% (inactive). Moreover, in [5], the activity, negative = inhibition was -2.73% (inactive). Besides, the call in test [8] was inactive. Also, the max response in [12] (setting [17]) is 6.66%; in test [12] (setting [18]) it was 4.64%. In addition, the Potency result in [16], in [14] and in test [15] was “inactive” throughout.

As to `COc1ccc(CNc2ncncc2-c2cccnc2)c(OC)c1`, the Potency in test [1] is > 11.4 µM (inactive); in [3] it was 3.16 µM (active); in [6], > 46 µM (inactive); in test [10] it was 0.501 µM (active). The activity change, negative = inhibition in test [2] was 3.11% (inactive); in test [12], 4.88% (inactive). Moreover, the activity, negative = inhibition in [5] is 0.586% (inactive). For the same molecule, in test [8], the result was inactive. In addition, the Potency result in [9], in test [11], in test [16], in [14] and in test [15] was “inactive” each time. Further, the results for the max response in test [12] (setting [17]) and in [12] (setting [18]) were 18.2% and 22.7%, respectively.
